From the supplement of paper PMC12282887
± gives the standard deviation of the averaged measurements.

System: E. coli BW25113 micFp lux reporter
Assay: promoter activity interaction Z-score (Lux/OD deviation from empty-vector control); higher = stronger promoter induction by the compound
Description: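 E. coli BW25113 (wild type or ΔmarA/ΔsoxS/Δrob) carrying pTU175 luxCDABE promoter reporters was grown in LB in 384-well plates at 37°C with each of 94 compounds at 4 two-fold concentrations, in biological duplicates. Luminescence and OD600 were read every 30 min for 12 h and integrated as AUC over 8 h (0-8 h WT, 1-9 h mutants). Lux AUC was divided by OD AUC; the interaction score is the residual of a Huber robust fit of each promoter against the empty-vector control, then Z-transformed per promoter.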

Cc1c(N)nc([C@H](CC(N)=O)NC[C@H](N)C(N)=O)nc1C(=O)N[C@H](C(=O)N[C@H](C)[C@@H](O)[C@H](C)C(=O)N[C@H](C(=O)NCCc1nc(-c2nc(C(=O)NCCC[S+](C)C)cs2)cs1)[C@@H](C)O)[C@@H](OC1OC(CO)C(O)C(O)C1OC1OC(CO)C(O)C(OC(N)=O)C1O)c1cnc[nH]1 (stereo partly drawn) [Bleomycin]
promoter activity interaction Z-score (0.038 µg/ml, genetic background: wild type): -0.542 ± 0.065 | promoter activity interaction Z-score (0.038 µg/ml, genetic background: ΔmarA): -0.018 ± 0.18 | promoter activity interaction Z-score (0.038 µg/ml, genetic background: Δrob): -0.0145 ± 0.17 | promoter activity interaction Z-score (0.038 µg/ml, genetic background: ΔsoxS): -0.239 ± 0.3 | promoter activity interaction Z-score (0.076 µg/ml, genetic background: wild type): -0.384 ± 0.099 | promoter activity interaction Z-score (0.076 µg/ml, genetic background: ΔmarA): -0.0986 ± 0.079 | promoter activity interaction Z-score (0.076 µg/ml, genetic background: Δrob): -0.0358 ± 0.11 | promoter activity interaction Z-score (0.076 µg/ml, genetic background: ΔsoxS): -0.0314 ± 0.21 | promoter activity interaction Z-score (0.15 µg/ml, genetic background: wild type): -0.758 ± 0.17 | promoter activity interaction Z-score (0.15 µg/ml, genetic background: ΔmarA): 0.0263 ± 0.051 | promoter activity interaction Z-score (0.15 µg/ml, genetic background: Δrob): 0.317 ± 0.023 | promoter activity interaction Z-score (0.15 µg/ml, genetic background: ΔsoxS): -0.34 ± 0.014 | promoter activity interaction Z-score (0.3 µg/ml, genetic background: wild type): -0.844 ± 0.18 | promoter activity interaction Z-score (0.3 µg/ml, genetic background: ΔmarA): -0.0349 | promoter activity interaction Z-score (0.3 µg/ml, genetic background: Δrob): -0.227 ± 0.59 | promoter activity interaction Z-score (0.3 µg/ml, genetic background: ΔsoxS): -1.55

C[n+]1ccc(-c2cc[n+](C)cc2)cc1 [Paraquat]
promoter activity interaction Z-score (0.64 µg/ml, genetic background: wild type): 0.149 ± 0.24 | promoter activity interaction Z-score (0.64 µg/ml, genetic background: ΔmarA): 1.489 ± 0.0083 | promoter activity interaction Z-score (0.64 µg/ml, genetic background: Δrob): 1.28 ± 0.4 | promoter activity interaction Z-score (0.64 µg/ml, genetic background: ΔsoxS): -0.129 ± 0.0025 | promoter activity interaction Z-score (1.3 µg/ml, genetic background: wild type): 0.566 ± 0.14 | promoter activity interaction Z-score (1.3 µg/ml, genetic background: ΔmarA): 2.36 ± 0.1 | promoter activity interaction Z-score (1.3 µg/ml, genetic background: Δrob): 2.69 ± 0.87 | promoter activity interaction Z-score (1.3 µg/ml, genetic background: ΔsoxS): -0.0229 ± 0.11 | promoter activity interaction Z-score (2.6 µg/ml, genetic background: wild type): 1.23 ± 0.11 | promoter activity interaction Z-score (2.6 µg/ml, genetic background: ΔmarA): 3.79 ± 0.15 | promoter activity interaction Z-score (2.6 µg/ml, genetic background: Δrob): 4.57 ± 1.3 | promoter activity interaction Z-score (2.6 µg/ml, genetic background: ΔsoxS): -0.156 ± 0.22 | promoter activity interaction Z-score (5.1 µg/ml, genetic background: wild type): 3.89 ± 0.099 | promoter activity interaction Z-score (5.1 µg/ml, genetic background: ΔmarA): 5.91 ± 1.2 | promoter activity interaction Z-score (5.1 µg/ml, genetic background: Δrob): 8.849 ± 0.017 | promoter activity interaction Z-score (5.1 µg/ml, genetic background: ΔsoxS): -0.509 ± 0.16

C[C@]12CC[C@H]3[C@@H](CCC4=CC(=O)CC[C@@]43C)[C@@H]1CC[C@@H]2O [Testosterone]
promoter activity interaction Z-score (18 µg/ml, genetic background: wild type): -0.197 ± 0.0038 | promoter activity interaction Z-score (18 µg/ml, genetic background: ΔmarA): 0.0474 ± 0.038 | promoter activity interaction Z-score (18 µg/ml, genetic background: Δrob): -0.0298 ± 0.091 | promoter activity interaction Z-score (18 µg/ml, genetic background: ΔsoxS): 0.319 ± 0.18 | promoter activity interaction Z-score (36.1 µg/ml, genetic background: wild type): -0.14 ± 0.34 | promoter activity interaction Z-score (36.1 µg/ml, genetic background: ΔmarA): 0.094 ± 0.098 | promoter activity interaction Z-score (36.1 µg/ml, genetic background: Δrob): -0.000736 ± 0.15 | promoter activity interaction Z-score (36.1 µg/ml, genetic background: ΔsoxS): -0.0287 ± 0.15 | promoter activity interaction Z-score (72.1 µg/ml, genetic background: wild type): 0.142 ± 0.26 | promoter activity interaction Z-score (72.1 µg/ml, genetic background: ΔmarA): 0.527 ± 0.063 | promoter activity interaction Z-score (72.1 µg/ml, genetic background: Δrob): 0.174 ± 0.16 | promoter activity interaction Z-score (72.1 µg/ml, genetic background: ΔsoxS): 0.257 ± 0.41 | promoter activity interaction Z-score (144.2 µg/ml, genetic background: wild type): 0.181 ± 0.03 | promoter activity interaction Z-score (144.2 µg/ml, genetic background: ΔmarA): 0.196 ± 0.089 | promoter activity interaction Z-score (144.2 µg/ml, genetic background: Δrob): 0.202 ± 0.074 | promoter activity interaction Z-score (144.2 µg/ml, genetic background: ΔsoxS): 0.625 ± 0.45
